Measurements: PubChem BioAssay (NCI)
The panel holds about 83,000 compounds, 20% with a hit somewhere; the sample as a whole holds those more often.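 Cell lines were cultured in 96-well plates, exposed to a single compound concentration, and assessed for percent growth 48 hours later.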 Activity calls are given as the source filed them.

tested on: KM12 colon; assay: NCI-60 one-dose screen, 48 h (100 = growth as untreated, 0 = no growth, -100 = all killed); settings: 10 µM unless noted
Procedure: Growth inhibition of the KM12 human tumor cell line is measured as a screen for anti-cancer activity. Cells are grown in 96 well plates and exposed to the test compound for 48 hours. Compounds are tested at a single concentration, which is 10^-5 M for most compounds. The reported endpoint is percent growth (GI% or GIPRCNT), where numbers from 0 - 100% represent growth inhibition, and numbers from -100% - 0 represent cell death. For example, a value of 40 represents 60% growth inhibition. A value of 0 means no net growth occurred over the course of the experiment. A value of -40 indicates 40% of cells at the beginning of the experiment died by the end of the experiment. A value of -100 means all cells are dead at the end of the experiment.
NCI-60 Human Tumor Cell Lines Screen was performed using the standard one-dose NCI protocol, which is described in more detail at https://dtp.cancer.gov/discovery_development/nci-60/default.htm.
Compounds with GIPRCNT values below 10 were considered active. Activity score was based on GIPRCNT using the following formula: […]
Score is 0 for GIPRCNT values of 100 or above, 50 for GIPRCNT values of 0, and 100 for GIPRCNT values of -100.

Row | Compound | growth
1 | C/C(=N\Nc1ccc([N+](=O)[O-])cc1[N+](=O)[O-])c1ccc(Br)cc1 | 93.3% (inactive)
2 | CCN(Cc1ccc(Cl)c(Cl)c1)c1ccc2nc(N)nc(N)c2c1C | -92.6% (active)
3 | O=C(O)CC1=CCCCC1 | 98% (inactive)
4 | CCOC(=O)c1cc(C)[nH]c(=O)c1C#N | 103% (inactive)
5 | C#CCSc1nnnn1-c1ccccc1 | 77.6% (inactive)
6 | COc1cc(N)c2ncccc2c1Cl | 117% (inactive)
7 | CC(=O)c1cccc(NS(=O)(=O)c2ccc(C)cc2)c1 | 34.2% (inactive)
8 | C=CCC(OC(C)=O)c1ccc(C(C)C)cc1 (stereo not given) | 114% (inactive)
9 | N#CC1(O)CCCCC1 | 102% (inactive)
10 | CCN(CC)CCOC(=O)Nc1c(C(C)C)cccc1C(C)C | 105% (inactive)
11 | C=C1C(=O)C2CCC1C2 (stereo not given) | 96.5% (inactive)
12 | Cc1cc(NC(=O)c2ccccc2)c(Cl)cc1N | 106% (inactive)
13 | NC(=S)c1c(N)n(C2OC(CO)C(O)C2O)c2ncnc(N)c12 (stereo not given) | -6.52% (active)
14 | CCCCCCCCCCC(=O)CCCCCCCCCC | 104% (inactive)
15 | N#C/C(=C\NC(=S)N=Nc1c(O)[nH]c2ccccc12)c1nc2ccccc2s1 | 102% (inactive)
16 | Oc1ccc(N=Cc2ccc(OCc3ccccc3)cc2)cc1 | 92.8% (inactive)
17 | NC(CSSCC(N)C(=O)O)C(=O)O (stereo not given) | 8.65% (active)
18 | O=S(=O)(OCCOS(=O)(=O)c1ccccc1)c1ccccc1 | 101% (inactive)
19 | COc1cc(C(=O)NC(=S)NCc2ccncc2)cc(OC)c1OC | 98% (inactive)
20 | COC(=O)c1ccccc1C(=O)c1c(C)cc(C)cc1C | 102% (inactive)

Row | Compound | growth
21 | O=C(O)c1ccc(OCc2ccccc2)cc1 | 111% (inactive)
22 | N#C/C(=C\c1ccc2c(c1)OCO2)c1ccccc1 | 42.8% (inactive)
23 | O=C(c1ccc(Cl)cc1)N1CCCCC1 | 106% (inactive)
24 | Cc1ccc(/C=N/NC(N)=S)s1 | 107% (inactive)
25 | Nc1nc(N)nc(N2CCCCC2)n1 | 101% (inactive)
26 | Cc1ccccc1CC(N)C(=O)O (stereo not given) | 119% (inactive)
27 | Clc1cccc(Cl)c1C1CSc2ccccc2N=C1c1ccccc1 (stereo not given) | 44.1% (inactive)
28 | C=COC(=O)C(C)(C)C | 107% (inactive)
29 | CCOc1ccccc1NC(=O)CCl | 97.1% (inactive)
30 | C=C1SC(=Nc2c(C)cccc2C)N(c2nc(Cl)nc(Cl)n2)C12CCCCC2 | 103% (inactive)
31 | CCCCN(C(=O)CC)c1ccccc1 | 102% (inactive)
32 | CCOP(=O)(NC(c1ccccc1)c1ccccc1)OCC | 114% (inactive)
33 | C/C(=N\O)c1ccccn1 | 93.8% (inactive)
34 | O=C(OCC1CCCO1)c1ccc([N+](=O)[O-])cc1 (stereo not given) | 109% (inactive)
35 | Cn1c(=O)[nH]c2ccccc2c1=O | 102% (inactive)
36 | CCOC(=O)/C(C)=C\c1ccc(OC)c(OC)c1 | 102% (inactive)
37 | CC(C)C1CCC(C)C(O)C1 (stereo not given) | 97.3% (inactive)
38 | CCCCCC/C=C\CCCCCCCCCc1cc(O)cc(OC)c1O | 12.5% (inactive)
39 | O=C(NC(=S)N1CC=CCC1)c1ccccc1 | 112% (inactive)
40 | O=C(NCCc1ccccc1)/C(=C\c1ccc(Cl)cc1Cl)NC(=O)c1ccccc1 | 93.4% (inactive)
